Assay results: PubChem BioAssay AID1210 (NMMLSC, 2008)
Active and inactive are the calls of the source.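 The calls were made as follows: active = blocks over 70% of labeled estradiol binding at 10 µM, or over a set limit at 100 nM; inactive = the rest.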

Molecular target: Estrogen receptor beta (Homo sapiens) (UniProt Q92731)
Experiment: displacement of fluorescent estrogen from ERbeta – cell-based, Cos7 ERbeta-GFP, flow cytometry, primary screen (AID 1210);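 also: 0% = DMSO vehicle wells and 100% = complete loss of labeled estradiol signal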
Conditions: fluorescent estrogen binding, stronger effect = higher value
[1] = ligand binding inhibition, at 0.1 µM

Sequence of Estrogen receptor beta (Homo sapiens) (Q92731 whole entry, looked up): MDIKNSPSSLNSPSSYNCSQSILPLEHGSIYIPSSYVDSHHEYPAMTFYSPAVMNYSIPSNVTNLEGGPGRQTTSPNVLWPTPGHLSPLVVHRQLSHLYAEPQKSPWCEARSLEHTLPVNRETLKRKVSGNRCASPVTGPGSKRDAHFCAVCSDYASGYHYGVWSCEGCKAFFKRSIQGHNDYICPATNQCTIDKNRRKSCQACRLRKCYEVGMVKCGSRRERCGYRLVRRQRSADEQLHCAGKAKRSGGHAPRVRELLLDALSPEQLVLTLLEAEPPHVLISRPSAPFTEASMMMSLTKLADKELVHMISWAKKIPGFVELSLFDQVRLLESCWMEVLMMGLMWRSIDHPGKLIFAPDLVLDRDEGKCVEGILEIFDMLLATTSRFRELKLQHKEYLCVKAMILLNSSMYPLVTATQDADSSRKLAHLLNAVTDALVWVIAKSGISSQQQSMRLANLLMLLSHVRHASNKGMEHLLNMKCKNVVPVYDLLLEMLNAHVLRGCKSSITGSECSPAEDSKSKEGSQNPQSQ

Row | Compound | inhibition (at 10 µM) | inhibition [1] [%]
1 | COc1cc(/C=N/N2CCN(C3c4ccccc4-c4ccccc43)CC2)ccc1O | 39% (inactive) | 10
2 | Cc1cc(-c2ccccc2)nc2cc(C(N)=O)nn12 | 49% (inactive) | 14
3 | NC(=O)c1oc2ccccc2c1NC(=O)c1nc2ccccc2s1 | 39% (inactive) | 10
4 | C/C(N)=C(/C#N)C(=O)CSc1nnc(COc2ccccc2Cl)o1 | 44% (inactive) | 44
5 | CC(=O)N1c2ccc3ccccc3c2C2C=CCC2C1c1ccc(Br)cc1 (stereo not drawn) | 8% (inactive) | 3
6 | CCOC(=O)C1CCCN(C(=O)c2ccc(CS(=O)(=O)c3ccc(C)cc3)o2)C1 (stereo not drawn) | 55% (inactive) | 21
7 | Cc1cc(C)c2c(c1)NC(c1cc3c(cc1Br)OCO3)C1CC=CC21 (stereo not drawn) | 42% (inactive) | 46
8 | O=C(CSc1nnnn1-c1ccccc1)Nc1nsc(-c2ccc(Cl)cc2)n1 | 36% (inactive) | 21
9 | CCc1ccc(-c2nn(-c3ccccc3)cc2CSC(=N)N)cc1 | 76% (active) | 71
10 | Cc1nnc(NC(=O)CSc2nc3c(c(=O)n2CCc2ccccc2)SC(C)C3)s1 (stereo not drawn) | 45% (inactive) | 34
11 | Cc1ccc(C(=O)NCC(=O)OCC(=O)c2c(N)n(C)c(=O)n(C)c2=O)s1 | 5% (inactive) | 25
12 | C[C@]12CC[C@@H]3c4ccc(O)cc4C(=O)C[C@H]3[C@@H]1CC[C@@H]2O | 45% (active) | 89
13 | O=[N+]([O-])c1cc(/C=N/N2CCN(C3c4ccccc4-c4ccccc43)CC2)ccc1Cl | 21% (inactive) | 2
14 | COC(=O)c1cc(-c2c(C)oc3cc(O)ccc3c2=O)c(C)o1 | 12% (inactive) | 1
